39 compounds from PubChem BioAssay AID720690 (Broad Institute, 2013) can be followed below.

Potency and affinity values are given separately. Active and inactive are the calls of the source.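 Rule for the calls: active = every repeat run showing a signal drop whose fitted half-maximal concentration is at most twice the top tested concentration; inconclusive = repeat runs disagree, or flat partial drop, or poor fit; inactive = the rest.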

The test in a line: HEK293T cytotoxicity, dose response, cytotoxicity control for miR-122 modulator project, cell-based, activator set, cherry-pick (AID 720690).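 Note: 0% = neutral control wells and -100% = MG132 cytotoxic control wells.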 The following applies: HEK293T viability, CellTiter-Glo luminescence, 48 h; series mostly up to 26 µM; activity change, negative = cytotoxicity: at the top concentration. Background: Cellular ATP, detected with luciferase, serves as a proxy for viable cell number.
`C/C=C/c1ccc([C@H]2[C@@H](CO)N(C(=O)C3CC3)[C@H]2CN(C)C(=O)CC2CC2)cc1`: the “activity change, negative = cytotoxicity” value is -21.8% (inactive).
For the compound `Cc1cc(C(=O)Nc2cccc(O)c2)co1`, the “activity change, negative = cytotoxicity” value was 2.9% (inactive).
Regarding `CCC(=O)N1[C@H](CO)[C@H]2c3ccccc3N(C(=O)CC(F)(F)F)C[C@H]21`, the “activity change, negative = cytotoxicity” value is -6.13% [at 23.5 µM] (inactive).
Turning to `C[C@H]1CCCCO[C@@H](CN(C)CC2CCCCC2)[C@@H](C)CN([C@@H](C)CO)C(=O)c2cc(NC(=O)Nc3cccc4ccccc34)ccc2O1`, the “activity change, negative = cytotoxicity” value is -16.9% [at 12 µM] (inactive).
Then `CNC(=O)C[C@@H]1CC[C@@H]2[C@H](COc3ccc(NC(=O)c4cccc(OC)c4)cc3C(=O)N2C)O1`, with 4.45% (inactive).
The figure for `OCc1ccc(-c2nn(Cc3ccccc3)c3ccccc23)o1` is -14.7% (inactive).
Regarding `COc1cccc(CNC(=O)C[C@H]2CC[C@@H]3[C@@H](COc4ccc(NC(C)=O)cc4C(=O)N3C)O2)c1`, the “activity change, negative = cytotoxicity” value is -11.6% (inactive).
Then `O=C(Cc1cccnc1)N1[C@@H](CO)[C@@H]2c3ccccc3NC[C@@H]21`, with -12.6% (inactive); and `CNC(=O)C[C@H]1CC[C@H]2[C@H](COc3ccc(NC(=O)c4cccc(OC)c4)cc3C(=O)N2C)O1`, with 15% (inactive); and `CCN(C[C@H]1N[C@@H](CO)[C@@H]1c1ccc(C2=CCCC2)cc1)C(=O)c1cccnc1`, with -10.3% (inactive).
Consider `COCC(=O)N(C)C[C@H]1Oc2cc(-c3ccccc3F)ccc2S(=O)(=O)N([C@H](C)CO)C[C@H]1C`, for which the “activity change, negative = cytotoxicity” value is -9.46% (inactive).
The figure for `COc1ccc(-c2nc(NC(=O)CSc3nnc(C)s3)ns2)cc1` is 19.9% (inactive).
Then `CCCCN1C=C(C(=O)OC)C(c2ccccc2C(F)(F)F)C(C(=O)OC)=C1`, with -3.92% (inactive); and `COc1ccc(N2CCN(C(=O)CSc3nnc(CNc4ccccc4)o3)CC2)cc1`, with -20.4% (inactive); and `COC(=O)c1nn(-c2ccccc2)c(Sc2ccc(Cl)cc2)c1/C=N/O`, with 37% (inactive).
With `C[C@@H]1CN([C@H](C)CO)C(=O)c2cccc(NC(=O)c3ccc(-c4nccs4)cc3)c2O[C@H]1CN(C)S(=O)(=O)c1ccc(F)cc1`, the “activity change, negative = cytotoxicity” value is -0.125% [at 23.5 µM] (inactive).
Then `CCn1nnnc1SCC(=O)Nc1nnc(C(C)C)s1`, with 10.6% (inactive); and `CCS(=O)(=O)Nc1ccc2c(c1)C(=O)N(C)C[C@@H](OC)[C@H](C)CN(CC1CCCC1)[C@H](C)CO2`, with -3.76% (inactive); and `CO[C@H]1CN(C)C(=O)c2cc(NC(C)=O)ccc2OC[C@@H](C)N(C(=O)c2ccccn2)C[C@H]1C`, with -7.67% (inactive).
Then `CCCNC(=O)Nc1ccc2c(c1)C(=O)N(C)[C@@H]1CC[C@@H](CC(=O)NCC3CCCCC3)O[C@@H]1CO2`, with 2.63% (inactive); and `Cc1nnsc1Sc1cccc(C(F)(F)F)c1`, with 2.48% (inactive); and `C/C=C/c1ccc([C@H]2[C@@H](CNC(=O)CC)N(Cc3ccccn3)[C@H]2CO)cc1`, with -11.2% (inactive).
For `CN1C(=O)c2cc(NC(=O)c3cccc(F)c3)ccc2OC[C@H]2O[C@H](CC(=O)NC3CCC3)CC[C@@H]21`, the “activity change, negative = cytotoxicity” value was -9.72% (inactive).
In the case of `CCCNC(=O)N1C[C@@H]2[C@H](c3ccccc31)[C@@H](CO)N2Cc1cc(F)ccc1F`, the “activity change, negative = cytotoxicity” value is -7.29% [at 23.5 µM] (inactive).
Then `CC(C)NC(=O)N1[C@H](CO)[C@@H](c2ccccc2)[C@@H]1CN(C)C(=O)c1cccnc1`, with -0.275% (inactive); and `CN1C(=O)c2cc(NC(=O)c3cccs3)ccc2OC[C@@H]2O[C@@H](CC(=O)O)CC[C@H]21`, with -1.12% [at 23.5 µM] (inactive); and `CC(C)C#Cc1ccc2c(c1)O[C@H](CN(C)C(=O)c1ccncc1)[C@@H](C)CN([C@@H](C)CO)S2(=O)=O`, with -2.31% (inactive).
Regarding `N#Cc1ccc(C(=O)Nc2ccc(N3CCN(C(=O)c4ccco4)CC3)cc2)c(F)c1`, the “activity change, negative = cytotoxicity” value was 8.37% (inactive).
Then `O=CN1CCN(C(=O)c2ccccc2F)CC1`, with 16.3% (inactive); and `CC(=O)Oc1ccc2c(c1)C(=O)c1ccccc1CO2`, with 2.59% (inactive); and `C/C=C/c1ccc2c(c1)O[C@H](CN(C)C(=O)Nc1cccc(F)c1)[C@H](C)CN([C@@H](C)CO)S2(=O)=O`, with -11.1% (inactive).
The figure for `COCC(=O)N(C)C[C@H]1Oc2cc(C#Cc3cccnc3)ccc2S(=O)(=O)N([C@H](C)CO)C[C@H]1C` is -6.95% (inactive); for `COc1cccc(NC(=O)N(C)C[C@@H]2Oc3ncc(C#Cc4ccncc4)cc3C(=O)N([C@@H](C)CO)C[C@H]2C)c1` it is -11.6% (inactive); for `CN(C)CCCNC(=O)C[C@@H]1CC[C@H]2[C@@H](COc3ccc(NC(=O)c4cccc(F)c4)cc3C(=O)N2C)O1` it is -6.25% (inactive).
Then `O=C(COC(=O)c1ccccc1)Nc1cc(Cl)ccc1Oc1ccccc1`, with -5.95% (inactive); and `COCC(=O)N(C)C[C@H]1Oc2cc(-c3ccc(C#N)cc3)ccc2S(=O)(=O)N([C@H](C)CO)C[C@H]1C`, with 12.3% (inactive).
`CNC(=O)C[C@H]1CC[C@@H]2[C@H](COc3ccc(NC(=O)c4cccc(OC)c4)cc3C(=O)N2C)O1`: the “activity change, negative = cytotoxicity” value is -2.16% [at 23.5 µM] (inactive).
The figure for `CCN(C[C@H]1N[C@@H](CO)[C@@H]1c1ccc(C2=CCCC2)cc1)C(=O)c1ccncc1` is -36.7% (inactive).
The figure for `CC(C)C(=O)Nc1ccc2c(c1)C(=O)N(C)[C@@H]1CC[C@@H](CC(=O)N[C@H](C)c3ccccc3)O[C@@H]1CO2` is -3.75% [at 23.5 µM] (inactive).
